These results are taken from PubChem BioAssay AID880 (National Center for Advancing Translational Sciences (NCATS), 2007).

Several values for one entry are separate records, joined by “and”; a condition that tells them apart may be missing. Equal values may be shown once. Among all 230,000 compounds or so, about 1,000 (0.43%) were called active. Where a call stands in place of a potency, no number is given. Calls come from the whole dose curve; as a rule, active = well fitted inhibition curve with a large enough effect (not every such curve was filed as active); inactive = no such curve, though single readings can be large or run the other way. The full list was thinned out, with actives kept by preference.
Potency is the fitted concentration of half-maximal effect.

Chain of Guanine nucleotide-binding protein G(i) subunit alpha-1 (Homo sapiens) (P63096 whole entry, looked up): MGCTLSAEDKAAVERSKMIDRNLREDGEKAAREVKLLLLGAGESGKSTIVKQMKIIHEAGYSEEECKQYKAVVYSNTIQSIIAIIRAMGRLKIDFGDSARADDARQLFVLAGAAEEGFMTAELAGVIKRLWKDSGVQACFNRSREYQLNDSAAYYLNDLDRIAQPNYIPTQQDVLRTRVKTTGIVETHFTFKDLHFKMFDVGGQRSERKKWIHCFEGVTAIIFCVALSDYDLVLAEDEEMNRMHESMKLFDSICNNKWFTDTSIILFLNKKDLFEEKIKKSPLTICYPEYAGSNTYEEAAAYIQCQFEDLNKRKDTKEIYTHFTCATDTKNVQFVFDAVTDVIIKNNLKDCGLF

This assay concerns the target Guanine nucleotide-binding protein G(i) subunit alpha-1 (Homo sapiens) (UniProt P63096). Put plainly: qHTS Assay for Inhibitors of RGS12 GoLoco Motif Activity (Red Fluorophore). Note: nearly all actives have a fitted effect of over 30% in size. Conditions: Gai1:RGS12 GoLoco peptide FP, rhodamine, 10 min; series mostly up to 61.6 µM. (qHTS replaces the single test concentration by a dilution series.)
With `COc1ccc(-c2nc(CS(=O)CC(=O)NCc3cccnc3)c(C)o2)cc1OC` (centres undefined), the Potency result was “inactive”.

Regarding `CCOC(=O)C1(CC2CCCCO2)CCN(Cc2nc(-c3cccs3)oc2C)CC1` (centres undefined), the Potency result was “inactive”.

As to `O=[N+]([O-])c1cc(S(=O)(=O)CCCN2CCOCC2)ccc1F`, the Potency entry was “inactive”.

For the compound `COc1ccc(CCCOC(Cn2ccnc2)c2ccc(OC)cc2)cc1` (centres undefined), the Potency entry was “inactive”.

For the compound `COC(=O)c1nn(-c2cccc(Cl)c2)ccc1=O`, the Potency result is “inactive”.

Regarding `Cc1ccc(C(=O)N/C(=C/c2ccco2)C(=O)NCCc2c[nH]c3ccccc23)cc1C`, the Potency result was “inactive”.

For `CC(Oc1ccc(-c2ccccc2)c(F)c1)c1ccn(S(=O)(=O)c2cccc3ccccc23)n1` (centres undefined), the Potency entry is “inactive”.

On to `CC(C)(C)C1CCC(=NNC(=O)c2cc(-c3ccccc3)n[nH]2)CC1` (centres undefined), for which the Potency entry was “inactive”.

For the compound `Cc1ccccc1C(=O)Nc1ccc(N2CCCCCC2)cc1`, the Potency result is “inactive”.

In the case of `CC1(C)CC(=O)C=C(N2CCCC2)C1`, the Potency entry was “inactive”.

On to `O=C(CSc1ncnc2c1cnn2CCc1ccccc1)Nc1ccc(F)cc1`, for which the Potency result is “inactive”.

In the case of `CCOC(=O)c1cc2n(c1N)-c1ccccc1C2=O`, the Potency is 17.8 µM (active).

For the compound `Cc1cc2nc3c(=O)n(Cc4ccccc4)c(=O)[nH]c3nc2cc1N`, the Potency was 12.6 µM (active).

Turning to `COc1ccc(C)cc1-n1nnnc1SCc1nc2ccccc2c(=O)[nH]1`, the Potency entry is “inactive”.

With `CCc1ccc(-n2c(SCc3cc(=O)n4cc(Br)ccc4n3)nc3[nH]ncc3c2=O)cc1`, the Potency entry was “inactive”.

As for `O=C(CSc1nc2ccccc2s1)Nc1ccc(C(=O)O)cc1`, the Potency result is “inactive”.

For `COC(=O)/C=C\C(=O)Nc1cccc([N+](=O)[O-])c1`, the Potency is 0.891 µM (active).

Turning to `CC1=C/C(=N\OS(=O)(=O)c2ccccc2)C=CC1=O`, the Potency is 28.2 µM (active).

Regarding `O=C(O)/C=C/c1ccc(OCCCF)cc1`, the Potency entry is “inactive”.

On to `Cc1nn(C)cc1N1C(=O)c2cccc3c(N)ccc(c23)C1=O`, for which the Potency is 14.1 µM (active).

`CCOC(=O)C1=NO[C@@]2(C=C(Br)C(=O)[C@H]3O[C@H]32)C1`: the Potency entry is “inactive”.

For the compound `Cc1ccnc(SCC(N)=O)n1`, the Potency entry was “inactive”.

`COC(=O)CCCCCN1C(=O)NC(c2ccc(-c3ccccc3)cc2)C(C(=O)OCc2ccccc2)=C1C` (centres undefined): the Potency result was “inactive”.

On to `CN(C)C(=O)c1nc2ccc(Cl)cn2c1CNCc1cccc(OC(F)(F)F)c1`, for which the Potency result was “inactive”.

`NC1CCN(O)C1=O` (centres undefined): the Potency result is “inactive”.

Turning to `Cn1nc(C(F)(F)F)cc1C(=O)O`, the Potency result is “inactive”.

For the compound `O=C(Nc1cccc(F)c1)N1CCC2(CC1)CCN(S(=O)(=O)c1ccccc1)CC2`, the Potency entry was “inactive”.

In the case of `Nc1ccc2nc3c(=O)[nH]c(=S)[nH]c3nc2c1`, the Potency was 14.1 µM (active).

As to `Cc1ccc(-c2nc3ccccc3[nH]c2=O)cc1`, the Potency entry was “inactive”.

For `Oc1ccc(CNc2ccccc2O)cc1`, the Potency entry was “inactive”.

On to `CCOC(=O)/C(C#N)=C/c1ccc(N2CCCCC2)cc1`, for which the Potency result is “inactive”.

Take `C=CC(=O)c1ccc2ccccc2c1`: the Potency result was “inactive”.

Regarding `CC(C)c1cnc(NC(=O)Cc2ccccc2)s1`, the Potency result was “inactive”.

In the case of `Cc1ccc(CCCOC(=O)C[N+]2(C)CCCC2)cc1`, the Potency is 7.08 µM (active).

`COc1ccc(-c2nc(-c3ccccc3)oc2Nc2ccc3ccccc3c2)cc1`: the Potency entry is “inactive”.

With `Cc1cccc([C@H]2[C@@H]3C=CC[C@@H](C)[C@@H]3C(=O)N2Cc2ccccc2)c1`, the activity, negative = inhibition is 6.72% [at 88.7 µM] (inactive).

With `OCC(CO)NC1C[C@](O)(CO)[C@@H](O)[C@H](O)[C@H]1O` (some centres undefined), the Potency entry is “inactive”.

Regarding `O=C1OCCN1C(=O)[C@H]1[C@H](c2ccc(Cl)cc2)C(c2cccc(Cl)c2)=NN1c1ccc(Br)cc1`, the Potency entry was “inactive”.

As to `CN(C)CCCCCN(C)Cc1cc2ccccc2o1`, the Potency result is “inactive”.

As for `O=C(c1ccccc1)c1ccc(OCC(O)CN2CCCC2)cc1` (centres undefined), the Potency entry was “inactive”.

As for `Cc1ccnc(Nc2nc3ccccc3s2)n1`, the Potency result is “inactive”.

With `COc1ccc(-c2nc(CS(=O)CC(=O)N3CCc4ccccc4C3)c(C)o2)cc1` (centres undefined), the Potency entry is “inactive”.

`N#C/C(=C/c1ccc(N2CCCCC2)o1)C(=O)NCCc1c[nH]c2ccccc12`: the Potency result was “inactive”.

Take `O=C(OCc1ccccc1)c1ccc(O)cc1`: the Potency entry was “inactive”.

Regarding `CCOC(=O)c1cnc2[nH]c3ccccc3n2c1=O`, the Potency result is “inactive”.

For `COc1ccc2c(-c3ccccc3)cc(SCC(=O)N(C)C3CCS(=O)(=O)C3)nc2c1` (centres undefined), the Potency entry is “inactive”.

For `N#C/C(=C\c1ccc(-c2cccc([N+](=O)[O-])c2)o1)C(=O)NCCN1CCOCC1`, the Potency result is “inactive”.

Take `CN(C)c1nc(=Nc2cccc(Cl)c2)ss1`: the Potency result is “inactive”.

`CC(O)[C@@H](N)C(=O)O` (some centres undefined): the Potency entry was “inactive”.

Regarding `COC1(C2=NCCN2)COc2ccccc2O1` (centres undefined), the Potency result is “inactive”.

`C=C(C(C)=O)C(O)c1ccc([N+](=O)[O-])cc1` (centres undefined): the Potency entry was “inactive”.

Turning to `O=P(O)(O)C(O)c1ccc2ccccc2c1` (centres undefined), the Potency result is “inactive”.

As to `CC(=O)OC1C([N+]2(C)CCCCC2)C[C@H]2C3CC[C@H]4C[C@H](OC(C)=O)C([N+]5(C)CCCCC5)CC4(C)C3CCC12C` (some centres undefined), the Potency entry is “inactive”.

Regarding `C=CC(=O)OCCOCCOCCOCCOC(=O)C=C`, the Potency entry was “inactive”.

`C[C@]12CC[C@@H]3c4ccc(O)cc4C[C@@H](CCCCCCCCCS(=O)CCCC(F)(F)C(F)(F)F)C3[C@@H]1CC[C@@H]2O` (some centres undefined): the Potency entry was “inactive”.

For the compound `Cc1cccc(Br)c1`, the Potency entry is “inactive”.

Take `NC(=O)c1sc(-c2ccsc2)cc1N`: the Potency entry is “inactive”.

For `CCOC(=O)N1CCC(N(CCOC)C(=O)Nc2ccc(C)c(C)c2)CC1`, the Potency result was “inactive”.

With `O=C1CC(N2CCN(C(c3ccccc3)c3ccccc3)CC2)C(=O)N1` (centres undefined), the Potency entry was “inactive”.

In the case of `CCOC(=O)c1ccc(NC(=O)CSc2ncccn2)cc1`, the Potency was 2.82 µM (active).

Regarding `O=[N+]([O-])c1ccc(N2CCN(CC(O)COc3ccccc3)CC2)cc1` (centres undefined), the Potency entry is “inactive”.

Consider `Nc1ccc2c3c(cccc13)C(=O)NC2=O`, for which the Potency is 3.16 µM (active) and 20 µM (active).

In the case of `Cc1cccc(-n2c(=O)c3c(C)c(C)sc3n(CC(N)=O)c2=O)c1`, the Potency result was “inactive”.

As to `CC(O)COc1ccccc1` (centres undefined), the Potency result is “inactive”.

As for `NC(=O)c1nsc(C(=O)N(CC(=O)NCc2ccc(F)cc2)Cc2ccco2)c1N`, the Potency result was “inactive”.

For `S=C(Nc1cccc(Br)c1)N1CCn2cccc2C1c1cccnc1` (centres undefined), the Potency result was “inactive”.

As to `C=C1O[C@@](CO)(n2cnc3c(N)ncnc32)[C@H](O)[C@@H]1O`, the Potency result was “inactive”.

`CCOc1ccc(N=NS(=O)(=O)O)cc1`: the activity, negative = inhibition was -17.6% [at 14.2 µM] (inactive).

Regarding `Cc1csc(-c2coc3cc(O[C@@H]4O[C@H](CO)[C@@H](O)[C@@H](O)[C@H]4O)ccc3c2=O)n1`, the Potency entry is “inactive”.
